Test results as given in PubChem BioAssay AID588499 (NMMLSC, 2011).
Out of some 360,000 compounds screened, about 610 (0.17%) were called active. Roughly 2% stayed inconclusive and do not appear here. Many of the other results were omitted from the sample, so actives are more common in it than they were. A number with no mark means an inactive call. Rule as the data show it: active = inhibition above about 30%; inconclusive = no clear call, values can overlap the other calls; inactive = below that.

Test system: Botulinum neurotoxin type A light chain protease (Clostridium botulinum A str. ATCC 3502)
Experiment: BoNT/A light chain protease inhibitors, primary screen, biochemical, flow cytometry, MLPCN library (AID 588499); also: plate controls were buffer without enzyme for full effect and enzyme alone for no effect
Details: multiplex microsphere protease substrate cleavage, at 10 µM, hits give high values

Q: With COCCNC(=O)COc1ccc(N(C)S(=O)(=O)c2ccc3ccccc3c2)cc1 as the compound, how does the inhibition read?
A: -1.4%

Q: How did the inhibition turn out when COc1ccc(CCNC(=O)C2CC3Cn4c(nc5cc(C)c(C)cc54)C3N2C)cc1 (stereo unspecified) was run?
A: -0.2%

Q: CCCCOCCCNC(=O)C[C@@H]1C[C@@]2(C(=O)OC)CCCCC=C2N(CCC2=CCCCC2)C1=O was tested. Which inhibition did it give?
A: -0.3%

Q: For CCCCN1C(=O)C(CC(=O)NCc2cccs2)CC(C(=O)N2CCCCCC2)=C1C (stereo unspecified), which inhibition is on record?
A: 0%

Q: With CC1=CCC2C(=O)N(c3cccc(C(=O)NC(C)c4ccccc4)c3)C(=O)C2C1 (stereo unspecified) as the compound, how does the inhibition read?
A: -3.1%

Q: How did the inhibition turn out when CCCCCc1c(-c2ccc(OC)c(OC)c2)ncn1CCc1ccccc1OC was run?
A: -0.2%

Q: For Cc1noc(C)c1NC(=O)Nc1cccc2c1O[C@H](CN(C)S(=O)(=O)c1c(C)noc1C)[C@@H](C)CN([C@H](C)CO)C2=O, which inhibition is on record?
A: -0.8%

Q: For CCOC(=O)c1cc2c(=O)n3ccccc3nc2n(CC(C)C)c1=NC(=O)c1c(-c2c(F)cccc2Cl)noc1C, which inhibition is on record?
A: 60.3% (active)

Q: With CCOc1ccc(NC(=S)N2CCCCCC2)cc1 as the compound, how does the inhibition read?
A: 0%

Q: Which inhibition does the source give for O=C(COC(=O)CC1CC2CCC1C2)NC(=O)NC1CCCC1 (stereo unspecified) here?
A: 0.7%

Q: How did the inhibition turn out when COc1ccc(NC(=O)c2sc(=O)n(Cc3ccc(S(=O)(=O)N(C)C)cc3)c2C)cc1 was run?
A: -0.2%

Q: With O=C(O)C(c1ccccc1)N1C(=O)/C(=C\c2ccc(-c3cccc(Cl)c3)o2)SC1=S (stereo unspecified) as the compound, how does the inhibition read?
A: 39.3% (active)

Q: How did the inhibition turn out when Cc1cc(C(C)(C)C)oc1C(=O)N(CC(=O)NC1CCCC1)Cc1ccc(Cl)cc1 was run?
A: -0.3%

Q: For CC(C)(C)c1ccc(S(=O)(=O)NC(=O)C2(C)CCN2C(=O)CC2CC2)cc1 (stereo unspecified), which inhibition is on record?
A: -0.9%

Q: For COCCNC(=S)N/N=C/c1c(C)[nH]c2ccccc12, which inhibition is on record?
A: 42.9% (active)

Q: O=c1[nH]snc1-c1c(Cl)cccc1Cl was tested. Which inhibition did it give?
A: -0.7%

Q: How did the inhibition turn out when CC(C)C[C@@H](COCc1ccc(Cl)cc1)N1CCN(C(=O)c2ccc(Cl)cc2Cl)CCC1=O was run?
A: -0.6%

Q: With O=C(CC(NC(=O)c1ccccc1)c1ccccc1)Nc1ccc(F)c(F)c1 (stereo unspecified) as the compound, how does the inhibition read?
A: -0.5%

Q: COc1ccc(C2OC(CCc3ccccc3)Cc3[nH]c(=S)[nH]c(=O)c32)cc1 (stereo unspecified) was tested. Which inhibition did it give?
A: 0.5%

Q: With CCc1nnc(NC(=O)CSc2nc3ccccc3c(=O)n2CCCOC)s1 as the compound, how does the inhibition read?
A: 0.5%

Q: Which inhibition does the source give for C[C@@H]1CN([C@@H](C)CO)C(=O)CCCn2nncc2CO[C@@H]1CN(C)S(=O)(=O)c1ccc(-c2ccccc2)cc1 here?
A: -0.4%

Q: With COc1ccc(NC(=O)NN2CCN(C)CC2)c(OC)c1 as the compound, how does the inhibition read?
A: -3.1%

Q: C=C1C(=O)[C@]23C[C@H]1CCC2[C@@]1(C)C(C[C@@H]3O)[C@](C)(C(=O)O)CC[C@@H]1O (stereo partly specified) was tested. Which inhibition did it give?
A: 0.1%

Q: How did the inhibition turn out when Cn1c(NN)nc2sc3c(c2c1=O)CCC3 was run?
A: -1.4%

Q: For O=C(Cn1cnc2c(OCc3ccccc3)ncnc21)NCc1nc2ccccc2[nH]1, which inhibition is on record?
A: -0.1%

Q: How did the inhibition turn out when Cc1ccccc1S(=O)(=O)NC(=O)C1(C)CCN1C(=O)C1(c2ccc(Cl)cc2)CC1 (stereo unspecified) was run?
A: -0.5%

Q: With Nc1nnc(SCC(=O)OCc2ccc(Cl)c(Cl)c2)s1 as the compound, how does the inhibition read?
A: -0.2%

Q: For Cc1ccc(CNC(=O)C(=O)c2cn(CC(=O)N3CCCC3)c3ccccc23)cc1, which inhibition is on record?
A: 0%

Q: O=S1(=O)CC(N2CCSCC2)CN1Cc1cn(Cc2cccc(Cl)c2)nn1 (stereo unspecified) was tested. Which inhibition did it give?
A: 0.5%

Q: O=C1/C(=C/c2ccc(F)cc2)SC(=S)N1NS(=O)(=O)c1ccccc1 was tested. Which inhibition did it give?
A: 1.8%

Q: For CCN(CC)C(=O)Oc1ccc(Br)cc1C(=O)Nc1ccc(F)c(Cl)c1, which inhibition is on record?
A: -0.8%

Q: COc1ccc(C2CC(c3cccs3)=NN2C(=O)CSc2nncs2)cc1OC (stereo unspecified) was tested. Which inhibition did it give?
A: 0.2%

Q: CCC(=O)N(C)C(c1ccccc1Cl)c1nnnn1-c1c(C)cccc1C (stereo unspecified) was tested. Which inhibition did it give?
A: -0.4%

Q: With Cc1cc2cc(CNC(=O)c3ccc(S(=O)(=O)N4CCOCC4)cc3)ccc2[nH]1 as the compound, how does the inhibition read?
A: 71.1% (active)

Q: Which inhibition does the source give for CCOc1ccc2ccccc2c1/C=N/NC(=O)c1c(C)cc(C)[nH]c1=O here?
A: 0.8%

Q: COC(=O)c1ccc2nc(-c3ccc(C)cc3)c(Cc3ccc(OC)cc3C)n2c1 was tested. Which inhibition did it give?
A: 0.7%

Q: With CC(=O)Nc1cccc(Nc2ccc(C#N)cc2)c1 as the compound, how does the inhibition read?
A: 0%

Q: How did the inhibition turn out when O=C1CSC(c2cccc(F)c2)N1c1ccccc1F (stereo unspecified) was run?
A: -0.9%

Q: Which inhibition does the source give for CCOc1ccc(-n2c(SCC(=O)OC)nc3sc4c(c3c2=O)CCN(C)C4)cc1 here?
A: 26.5%

Q: For COc1ccc(OC)c(NC(=O)C2CCCN2S(=O)(=O)c2cccc3nsnc23)c1 (stereo unspecified), which inhibition is on record?
A: 0.9%

Q: Which inhibition does the source give for CCOC(=O)N(C)c1c(CC)nc2c(OCc3ccccc3C(=O)OC)cccn12 here?
A: -0.1%

Q: Which inhibition does the source give for CNC(=O)Nc1cc(C(C)(C)C)no1 here?
A: 0%

Q: COc1ccc(C2CC(c3cccs3)=NN2c2nc(C)c(C(C)=O)s2)cc1OC (stereo unspecified) was tested. Which inhibition did it give?
A: 63.7% (active)

Q: With CN(C(=O)CCn1c(=S)oc2ccccc21)C1CCCCC1 as the compound, how does the inhibition read?
A: 0.7%

Q: CC1(C(=O)NCc2ccc3c(c2)OCO3)CCN1C(=O)Cc1cccs1 (stereo unspecified) was tested. Which inhibition did it give?
A: -0.2%

Q: COc1ccc(COC[C@H](CC(C)C)N2CCN(C(=O)c3cccc(C(F)(F)F)c3)CCC2=O)cc1 was tested. Which inhibition did it give?
A: 0.7%
